Measured values published in PubChem BioAssay (NCATS).
Inconclusive results are not listed. Calls of active or inactive are those of the source. Unless noted, the call rests on the fitted dose curve; in most records, active means well fitted curve in the direction sought with a large enough effect; inconclusive means small, poorly fitted or top-dose-only effect, or another doubt; inactive means no such curve, though single readings can be large; an effect the other way counts as inactive or inconclusive.

Key:
[1] = target: Vitamin D3 receptor (Homo sapiens) (UniProt P11473); assay: qHTS assay for small molecule antagonists of vitamin D receptor signaling (AID 588541; calls by dose curve;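 further: receptor activated by calcitriol during compound treatment; series mostly up to about 77 µM; on the % scale 0 is the no-effect control and ±100 the full control effect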)
Sequence of Vitamin D3 receptor (Homo sapiens) (P11473 whole entry, looked up): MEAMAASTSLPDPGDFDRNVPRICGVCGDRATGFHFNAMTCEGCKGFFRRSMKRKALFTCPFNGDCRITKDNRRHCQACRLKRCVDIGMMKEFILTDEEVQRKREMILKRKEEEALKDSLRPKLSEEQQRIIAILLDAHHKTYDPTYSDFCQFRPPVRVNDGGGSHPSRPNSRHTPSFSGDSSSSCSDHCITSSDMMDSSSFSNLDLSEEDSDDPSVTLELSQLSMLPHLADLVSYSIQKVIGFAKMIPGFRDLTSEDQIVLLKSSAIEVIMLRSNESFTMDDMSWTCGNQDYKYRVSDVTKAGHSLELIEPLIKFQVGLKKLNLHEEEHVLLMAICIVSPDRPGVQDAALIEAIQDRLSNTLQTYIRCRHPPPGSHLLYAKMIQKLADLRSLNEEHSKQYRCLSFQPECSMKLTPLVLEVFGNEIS
Summary of the method: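 VDR-UAS-bla HEK293T cells (2000/well, 2% charcoal-stripped FBS) were treated with titrated compounds plus 1-alpha,25-dihydroxyvitamin D3 (50 nM or 3 nM final) for 16 h at 37 C. CCF4 beta-lactamase fluorescence was read; Hill fits gave IC50.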

[2] = target: Vitamin D3 receptor (Homo sapiens) (UniProt P11473); assay: qHTS assay for small molecule agonists of vitamin D receptor signaling (AID 588543; calls by dose curve;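 further: 0% = DMSO basal and 100% = reference agonist control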)
Summary of the method: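 Measured: β-lactamase reporter activity (CCF4, 405 nm excitation, 460/530 nm emission) in HEK293T VDR-UAS-bla cells after 16 h compound exposure at 37 °C. Normalization against 50 nM 1α,25-dihydroxyvitamin D3 and DMSO; Hill-fit EC50.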

[3] = qHTS assay for small molecule agonists of retinoid X receptor alpha signaling (AID 588544; calls by dose curve;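 on activation: 0% = DMSO basal wells and 100% = reference agonist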); conditions: HEK293T RXRa-UAS-bla, beta-lactamase reporter, 18 h; 530 nm emission
[4] = target: Retinoic acid receptor RXR-alpha (Homo sapiens) (UniProt P19793); assay: as above
Sequence of Retinoic acid receptor RXR-alpha (Homo sapiens) (P19793 whole entry, looked up): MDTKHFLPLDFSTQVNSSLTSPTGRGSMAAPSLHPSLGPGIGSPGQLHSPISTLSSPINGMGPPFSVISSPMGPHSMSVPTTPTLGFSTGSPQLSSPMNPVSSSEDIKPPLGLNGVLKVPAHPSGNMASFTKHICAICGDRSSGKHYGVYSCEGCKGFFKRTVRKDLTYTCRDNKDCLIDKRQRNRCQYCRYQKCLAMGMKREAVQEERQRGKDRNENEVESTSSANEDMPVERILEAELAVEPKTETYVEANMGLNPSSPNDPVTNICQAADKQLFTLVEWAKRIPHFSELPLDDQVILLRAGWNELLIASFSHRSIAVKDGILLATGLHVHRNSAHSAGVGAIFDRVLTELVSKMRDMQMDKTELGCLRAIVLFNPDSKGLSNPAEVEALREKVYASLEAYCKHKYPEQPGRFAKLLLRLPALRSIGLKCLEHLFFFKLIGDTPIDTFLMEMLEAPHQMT

[5] = target: Thyroid hormone receptor beta (Homo sapiens) (UniProt P10828); assay: qHTS assay for small molecule agonists of thyroid hormone receptor beta signaling (AID 588545; calls by dose curve;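 further: 0% = DMSO only and 100% = 10 nM T3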)
Sequence of Thyroid hormone receptor beta (Homo sapiens) (P10828 whole entry, looked up): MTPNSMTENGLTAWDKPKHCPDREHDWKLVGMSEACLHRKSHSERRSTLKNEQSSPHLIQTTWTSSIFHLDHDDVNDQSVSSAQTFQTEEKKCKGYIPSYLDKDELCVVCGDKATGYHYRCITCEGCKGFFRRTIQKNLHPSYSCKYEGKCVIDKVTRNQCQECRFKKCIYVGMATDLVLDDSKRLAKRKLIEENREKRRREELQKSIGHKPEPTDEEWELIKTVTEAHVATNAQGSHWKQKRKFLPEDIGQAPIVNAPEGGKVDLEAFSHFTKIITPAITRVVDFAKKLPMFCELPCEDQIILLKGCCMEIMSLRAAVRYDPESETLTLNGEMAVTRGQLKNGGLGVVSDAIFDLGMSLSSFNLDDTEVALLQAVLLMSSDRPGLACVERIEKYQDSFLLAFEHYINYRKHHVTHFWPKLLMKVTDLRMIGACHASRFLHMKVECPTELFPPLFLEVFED
Summary of the method: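 Beta-lactamase reporter activity under TR response element control is measured in HEK 293 cells after 18 hrs compound exposure. Signal is ratiometric CCF4 fluorescence, 460/530 nm.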

[6] = qHTS assay for small molecule antagonists of retinoid X receptor alpha signaling (AID 588546; active means well fitted inhibition curve with a large enough effect in the signal ratio, with a control signal flat, not every such curve was filed as active; the % refers to the signal ratio;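 further: cells stimulated with 9-cis-retinoic acid as agonist; on the % scale 0 is the no-effect control and ±100 the full control effect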); conditions: HEK293T RXRa-UAS-bla, beta-lactamase ratio, antagonist mode; measured here: W530 green channel, cytotoxicity proxy
Summary of the method: (§1)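 Beta-lactamase reporter inhibition, read as CCF4 fluorescence ratio (ex 405, em 460/530 nm) after 2 h at RT. HEK293T UAS-bla cells, 2500/well, were stimulated with 9-cis-RA at 500 or 100 nM final alongside test compound for 18 h at 37 C.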

[7] = target: Retinoic acid receptor RXR-alpha (Homo sapiens) (UniProt P19793); assay: as above; conditions: HEK293T RXRa-UAS-bla, beta-lactamase ratio, antagonist mode
Summary of the method: as §1

[8] = qHTS assay for small molecule activators of the p53 signaling pathway (AID 651743; active means well fitted activation curve with a large enough effect in the signal ratio, not every such curve was filed as active; the % refers to the signal ratio; further: series mostly up to about 92 µM; % of control where 0% means no effect); conditions: HCT-116 p53RE-bla, beta-lactamase FRET ratio, 16 h; activation: stronger effect = higher value
Summary of the method: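 Agonist-mode quantitative HTS in HCT-116 cells carrying a p53-response-element beta-lactamase reporter; 16 h compound treatment at 37 C, then FRET substrate loading for 2 h at room temperature and fluorescence read.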

[9] = qHTS assay for small molecule activators of the nuclear factor-kappa B (NF-kB) signaling pathway (AID 651749; active means well fitted activation curve with a large enough effect in the signal ratio; the % refers to the signal ratio; further: series mostly up to about 77 µM; % of control where 0% means no effect); conditions: NF-kB-bla ME-180 cells, beta-lactamase FRET ratio, 16 h; activation: stronger effect = higher value
Summary of the method: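 Human ME-180 cervical cells with an NF-kB-bla construct; compounds added via 23 nL pin transfer, DMSO as vehicle; incubation 16 hr. Reporter activity measured by FRET disruption.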

[10] = qHTS assay for environmental chemicals that activate the Aryl hydrocarbon Receptor (AhR) signaling pathway (AID 651777); conditions: 1A2-DRE human hepatoma cells, luciferase, 24 h; activation: stronger effect = higher value; further: % of control where 0% means no effect; nearly all actives have a fitted effect of over 15% in size
Summary of the method: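 Stable CYP1A2 promoter/DRE-luciferase human hepatoma line treated 24 hr; One-Glo luminescence, 30 min RT.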

[11] = target: Peroxisome proliferator-activated receptor alpha (Homo sapiens) (UniProt Q07869); assay: qHTS assay for small molecule agonists of the peroxisome proliferator-activated receptor alpha (PPARalpha) signaling pathway (AID 651778); conditions: PathHunter PPARalpha complementation, chemiluminescence, 6 h; max response: stronger effect = higher value; further: % of control where 0% means no effect
Sequence of Peroxisome proliferator-activated receptor alpha (Homo sapiens) (Q07869 whole entry, looked up): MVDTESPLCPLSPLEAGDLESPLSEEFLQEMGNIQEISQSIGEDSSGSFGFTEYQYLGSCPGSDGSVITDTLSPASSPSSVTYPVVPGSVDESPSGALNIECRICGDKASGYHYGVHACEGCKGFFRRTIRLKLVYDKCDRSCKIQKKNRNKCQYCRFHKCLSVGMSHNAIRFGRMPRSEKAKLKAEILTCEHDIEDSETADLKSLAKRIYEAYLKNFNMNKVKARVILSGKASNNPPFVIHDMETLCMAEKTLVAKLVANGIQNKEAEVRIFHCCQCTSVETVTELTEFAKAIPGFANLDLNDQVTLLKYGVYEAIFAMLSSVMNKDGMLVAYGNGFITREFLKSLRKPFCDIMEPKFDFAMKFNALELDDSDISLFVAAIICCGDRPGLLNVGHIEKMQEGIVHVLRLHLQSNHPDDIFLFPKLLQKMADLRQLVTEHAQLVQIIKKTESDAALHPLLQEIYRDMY
Summary of the method: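 Cells plated at 2,000/well and held overnight at 37 C, 5% CO2, then compound added by pin tool for 6 hr; after PathHunter detection reagent and 60 min at room temperature, chemiluminescence from enzyme complementation was read.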

[12] = qHTS assay for small molecule agonists of the antioxidant response element (ARE) signaling pathway measured by Nrf2-dependant transcriptional activity (AID 720636; active means well fitted curve in the direction sought with a large enough effect in the repeat runs; an effect the other way counts as inactive or inconclusive;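 further: HepG2 cells with an ARE-driven luciferase reporter; % of control where 0% means no effect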)
Summary of the method: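 Reporter gene assay, HepG2 ARE-luc: 16 hr compound, 37 C, 5% CO2; read-out luciferase luminescence.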

[13] = qHTS assay for small molecule agonists of the antioxidant response element (ARE) signaling pathway measured by Nrf2-dependant transcriptional activity - cell viability counter screen (AID 720653; active means well fitted curve in the direction sought with a large enough effect in the repeat runs; an effect the other way counts as inactive or inconclusive; further: on the % scale 0 is the no-effect control and ±100 the full control effect); conditions: ARE-bla HepG2 viability, CellTiter-Glo ATP luminescence, 16 h; max response: stronger effect = lower value
Summary of the method: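 ARE-bla HepG2 cells (2,000/well) rested 5 hrs at 37C/5% CO2, then exposed to compounds in DMSO for 16 hrs. Viability was read in the same wells as intracellular ATP by luminescence, 30 min at room temperature after reagent addition.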

[14] = qHTS assay for cell viability of HEK293 cells (AID 743288); conditions: ATP luminescence (CellTiter-Glo), 18 h; max response: stronger effect = lower value; further: on the % scale 0 is the no-effect control and ±100 the full control effect; nearly all actives have a fitted effect of over 50% in size
Summary of the method: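 HEK293, 18 h, 37 C, ATP luminescence. Cells at 2,000/well were allowed at least 5 h to settle before dosing; CellTiter-Glo developed 30 min at RT.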

[15] = qHTS assay for cell viability of the p53RE-bla HCT-116 cell line (AID 743292); further: on the % scale 0 is the no-effect control and ±100 the full control effect; nearly all actives have a fitted effect of over 55% in size
Summary of the method: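 Readout: CellTiter-Glo luminescence after 30 min RT. Treatment: compounds in DMSO, 16 h, 37 C. Cells: CellSensor p53RE-bla HCT-116, 4,000/well, preincubated 5 h.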

[16] = target: Nuclear receptor subfamily 1 group I member 2 (Rattus norvegicus) (UniProt Q9R1A7); assay: qHTS assay for small molecule activators of the rat pregnane X receptor (rPXR) signaling pathway (AID 651751; call rule not given here; further: 0% is about no effect); conditions: rPXR reporter cells, luciferase (One-Glo), 24 h
Sequence of Nuclear receptor subfamily 1 group I member 2 (Rattus norvegicus) (Q9R1A7 whole entry, looked up): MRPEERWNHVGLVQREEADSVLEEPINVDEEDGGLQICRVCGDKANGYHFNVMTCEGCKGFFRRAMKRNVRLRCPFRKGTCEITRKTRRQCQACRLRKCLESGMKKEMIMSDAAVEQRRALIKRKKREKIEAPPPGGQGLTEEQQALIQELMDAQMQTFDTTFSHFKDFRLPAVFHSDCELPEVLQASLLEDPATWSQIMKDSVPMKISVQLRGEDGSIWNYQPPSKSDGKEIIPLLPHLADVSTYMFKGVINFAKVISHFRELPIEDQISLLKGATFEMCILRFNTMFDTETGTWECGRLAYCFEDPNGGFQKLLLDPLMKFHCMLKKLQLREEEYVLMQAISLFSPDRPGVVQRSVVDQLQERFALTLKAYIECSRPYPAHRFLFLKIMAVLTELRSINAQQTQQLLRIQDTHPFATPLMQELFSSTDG

[17] = qHTS assay for small molecule activators of the human pregnane X receptor (PXR) signaling pathway (AID 720659; call rule not given here; further: 0% is about no effect)
[18] = qHTS assay for small molecule antagonists of peroxisome proliferator-activated receptor delta signaling (AID 588535; active means well fitted inhibition curve with a large enough effect in the signal ratio, with a control signal flat, not every such curve was filed as active; the % refers to the signal ratio;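 on max response: cells co-treated with a PPAR-delta agonist as stimulator during compound exposure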); conditions: HEK293T PPARd-UAS-bla, beta-lactamase FRET ratio, 18 h; 460 nm channel
Summary of the method: (§2)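 Inhibition of PPAR-delta response element-driven beta-lactamase expression is measured in HEK293T cells exposed to a compound titration series for 18 hrs at 37 C. Half-maximal inhibition comes from Hill equation fitting.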

[19] = target: Peroxisome proliferator-activated receptor delta (Homo sapiens) (UniProt Q03181); assay: as above
Sequence of Peroxisome proliferator-activated receptor delta (Homo sapiens) (Q03181 whole entry, looked up): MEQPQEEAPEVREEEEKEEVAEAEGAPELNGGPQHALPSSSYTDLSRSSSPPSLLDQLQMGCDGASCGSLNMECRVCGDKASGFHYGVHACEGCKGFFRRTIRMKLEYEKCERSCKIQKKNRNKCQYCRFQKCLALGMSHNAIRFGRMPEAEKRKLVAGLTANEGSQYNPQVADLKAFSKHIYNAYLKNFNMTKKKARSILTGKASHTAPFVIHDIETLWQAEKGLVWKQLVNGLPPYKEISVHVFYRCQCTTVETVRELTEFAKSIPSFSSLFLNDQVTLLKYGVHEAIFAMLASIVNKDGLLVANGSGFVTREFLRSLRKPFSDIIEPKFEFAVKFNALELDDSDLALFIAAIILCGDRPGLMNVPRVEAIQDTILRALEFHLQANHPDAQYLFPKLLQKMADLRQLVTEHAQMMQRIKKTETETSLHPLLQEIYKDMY
Summary of the method: as §2

[20] = target: Glucocorticoid receptor (Homo sapiens) (UniProt P04150); assay: qHTS assay for small molecule antagonists of glucocorticoid receptor signaling (AID 588533; active means well fitted inhibition curve with a large enough effect in the signal ratio, with a control signal flat, not every such curve was filed as active; the % refers to the signal ratio;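 further: cells stimulated with 2 nM dexamethasone as agonist; on the % scale 0 is the no-effect control and ±100 the full control effect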)
Sequence of Glucocorticoid receptor (Homo sapiens) (P04150 whole entry, looked up): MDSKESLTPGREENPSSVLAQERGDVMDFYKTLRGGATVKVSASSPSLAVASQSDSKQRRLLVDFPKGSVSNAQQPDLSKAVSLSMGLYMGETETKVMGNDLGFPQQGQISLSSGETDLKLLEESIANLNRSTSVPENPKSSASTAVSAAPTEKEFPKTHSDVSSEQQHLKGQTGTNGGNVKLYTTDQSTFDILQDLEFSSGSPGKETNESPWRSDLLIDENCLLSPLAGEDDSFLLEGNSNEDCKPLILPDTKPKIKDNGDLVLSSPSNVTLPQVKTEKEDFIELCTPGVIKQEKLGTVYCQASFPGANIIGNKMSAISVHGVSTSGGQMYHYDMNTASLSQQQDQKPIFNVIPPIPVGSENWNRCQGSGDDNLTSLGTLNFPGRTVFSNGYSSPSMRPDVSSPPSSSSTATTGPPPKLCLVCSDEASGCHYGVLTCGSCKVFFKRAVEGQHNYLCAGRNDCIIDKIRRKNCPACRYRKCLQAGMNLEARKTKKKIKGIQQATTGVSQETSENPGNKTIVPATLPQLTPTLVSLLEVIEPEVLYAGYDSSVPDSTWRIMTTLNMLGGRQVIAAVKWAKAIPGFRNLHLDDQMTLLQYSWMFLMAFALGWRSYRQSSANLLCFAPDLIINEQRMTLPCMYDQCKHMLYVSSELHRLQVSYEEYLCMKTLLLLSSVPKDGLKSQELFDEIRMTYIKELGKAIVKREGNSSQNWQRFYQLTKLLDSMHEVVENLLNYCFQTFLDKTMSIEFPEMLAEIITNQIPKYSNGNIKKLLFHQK
Summary of the method: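 Antagonist-mode qHTS: compound titrations added to GRE-bla HeLa cells, then dexamethasone 2 nM final; 18 h, 37 C. CCF4 FRET fluorescence normalized to dexamethasone and DMSO; IC50 from Hill fit.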

SMILES	Potency [1]	outcome [2]	max response [3] [%]	Potency [4]	Potency [5]	max response [6] [%]	max response [7]	activation [8]	activation [9]	activation [10]	max response [11]	Potency [12]	max response [13]	max response [14]	Potency [15]	max response [16]	outcome [17]	max response [18] [%]	Potency [19]	Potency [20]
CCOCCOCCOCCO	inactive	inactive	-7.49	inactive	inactive	0.354	-20% (inactive)	-1.32% (inactive)	-1.33% (inactive)	-0.451% (inactive)	-1.08% (inactive)	inactive	19.8% (inactive)	-2.83% (inactive)	inactive	10.6% (inactive)	inactive	–	–	–
CCCCCCCCCC(=O)OC	–	–	-16.2	inactive	inactive	-11.2	2.82% (inactive)	–	0.17% (inactive)	0.259% (inactive)	–	inactive	-16.8% (inactive)	-11.5% (inactive)	inactive	-1.31% (inactive)	inactive	-5.35	inactive	–
C=CCOc1nc(OCC=C)nc(OCC=C)n1	inactive	inactive	-0.634	inactive	inactive	-8.71	0.817% (inactive)	-3.44% (inactive)	0.86% (inactive)	5.16% (inactive)	-2.18% (inactive)	inactive	1.36% (inactive)	-0.661% (inactive)	inactive	-0.162% (inactive)	–	15.5	inactive	inactive
CCCCC(CC)COC(=O)/C=C\C(=O)OCC(CC)CCCC (stereo not given)	inactive	inactive	1.27	inactive	–	-16.2	1.08% (inactive)	-1.03% (inactive)	0.118% (inactive)	0.172% (inactive)	-0.882% (inactive)	inactive	-2.59% (inactive)	-2.82% (inactive)	inactive	-1.19% (inactive)	inactive	14.1	inactive	inactive
